Experimental data as given in PubChem BioAssay (NCI).
About 83,000 compounds went through this panel and 20% of them were active in at least one assay; those are over-represented in the sample as a whole.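 Results are percent growth after 48 hours of single-concentration exposure. 100 means growth as in untreated cells, lower positive values show inhibition; negative values down to -100 show cell death.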 Activity calls are given as the source filed them. How the source made its calls: active means growth percent below 10; inactive means the rest.

Legend:
Experiment in all cases: NCI-60 one-dose screen, 48 h (100 = growth as untreated, 0 = no growth, -100 = all killed)
Conditions in all cases: 10 µM unless noted
RPMI-8226 leukemia = tested on: RPMI-8226 leukemia
OVCAR-8 ovarian = tested on: OVCAR-8 ovarian
OVCAR-5 ovarian = tested on: OVCAR-5 ovarian
OVCAR-4 ovarian = tested on: OVCAR-4 ovarian
SK-OV-3 ovarian = tested on: SK-OV-3 ovarian
IGROV1 ovarian = tested on: IGROV1 ovarian
OVCAR-3 ovarian = tested on: OVCAR-3 ovarian
HS 578T breast = tested on: HS 578T breast
NCI/ADR-RES ovarian = tested on: NCI/ADR-RES ovarian
SR leukemia = tested on: SR leukemia

Measured: growth

O=C(N=Nc1c(O)[nH]c2ccccc12)c1cc(-c2ccccc2)on1
inactive: RPMI-8226 leukemia 112% | OVCAR-8 ovarian 102% | OVCAR-5 ovarian 99.8% | OVCAR-4 ovarian 104% | SK-OV-3 ovarian 116% | IGROV1 ovarian 104% | OVCAR-3 ovarian 111% | HS 578T breast 96.7% | NCI/ADR-RES ovarian 105%

CC(=O)OCCC/C(=C/c1cc2ccccc2c2ccccc12)[N+](=O)[O-]
inactive: SK-OV-3 ovarian 44.7%
active: SR leukemia -45.8% | OVCAR-8 ovarian -100% | OVCAR-5 ovarian -95.1% | OVCAR-4 ovarian 0.455% | OVCAR-3 ovarian -99.1% | HS 578T breast -46.2% | NCI/ADR-RES ovarian -29.4%

CSc1nc(NCc2ccccc2)c(C#N)c(-c2cccc([N+](=O)[O-])c2)n1
inactive: RPMI-8226 leukemia 100% | OVCAR-8 ovarian 95% | OVCAR-5 ovarian 90.7% | OVCAR-4 ovarian 88.5% | SK-OV-3 ovarian 97.1% | IGROV1 ovarian 99.9% | OVCAR-3 ovarian 111% | HS 578T breast 92% | NCI/ADR-RES ovarian 95.2%

O=C(N/N=C/c1c[nH]c2ccccc12)c1cc(-c2ccccc2)on1
inactive: RPMI-8226 leukemia 90% | OVCAR-8 ovarian 102% | OVCAR-5 ovarian 97.5% | OVCAR-4 ovarian 85.6% | SK-OV-3 ovarian 91% | IGROV1 ovarian 87.2% | OVCAR-3 ovarian 103% | HS 578T breast 94.4% | NCI/ADR-RES ovarian 84.3%

C=CCSSc1ncnc2c1ncn2C1OC(CO)C(O)C1O (configuration not stated)
active: RPMI-8226 leukemia -8.17% | SK-OV-3 ovarian 7.46%
inactive: OVCAR-8 ovarian 20.1% | OVCAR-5 ovarian 45.3% | OVCAR-4 ovarian 33.8% | IGROV1 ovarian 34.9% | OVCAR-3 ovarian 29.1% | HS 578T breast 47.9% | NCI/ADR-RES ovarian 28.4%

O=C1NC(=S)NC(=O)C1CC(=O)n1c(-c2ccccc2)nc2ccccc21
inactive: RPMI-8226 leukemia 108% | OVCAR-8 ovarian 95.3% | OVCAR-5 ovarian 99.5% | OVCAR-4 ovarian 98.1% | SK-OV-3 ovarian 90.4% | IGROV1 ovarian 84.2% | OVCAR-3 ovarian 103% | HS 578T breast 98.9% | NCI/ADR-RES ovarian 104%

C=CC(=O)Nc1cccc(-c2nc(SC)nc(NCCc3ccc(OC)c(OC)c3)c2C#N)c1
active: RPMI-8226 leukemia 9.33%
inactive: OVCAR-8 ovarian 30.7% | OVCAR-5 ovarian 91.7% | OVCAR-4 ovarian 19.4% | SK-OV-3 ovarian 89.3% | IGROV1 ovarian 65.7% | OVCAR-3 ovarian 53.6% | HS 578T breast 71.1% | NCI/ADR-RES ovarian 23.7%

CN(C)[C@@H]1C(=O)C(C(=O)NCc2nc3[nH]cnc(=S)c3[nH]2)=C(O)[C@@]2(O)C(=O)C3=C(O)c4c(O)cccc4[C@@](C)(O)[C@H]3C[C@@H]12
active: OVCAR-8 ovarian 7.48%
inactive: SR leukemia 12.5% | OVCAR-5 ovarian 36.3% | OVCAR-4 ovarian 39.8% | SK-OV-3 ovarian 19.9% | IGROV1 ovarian 12.5% | OVCAR-3 ovarian 38.7% | HS 578T breast 73.5% | NCI/ADR-RES ovarian 30.5%

CCCOc1ccc2nc(NC(=O)OC)[nH]c2c1
inactive: OVCAR-5 ovarian 39.2% | OVCAR-4 ovarian 53.3% | IGROV1 ovarian 36.9% | HS 578T breast 29.8%
active: RPMI-8226 leukemia 7.83% | OVCAR-8 ovarian 3.91% | SK-OV-3 ovarian 4.92% | OVCAR-3 ovarian -46.8% | NCI/ADR-RES ovarian -6.3%

Cc1nc2ccccc2n1C(=O)C[C@@H]1NC(=S)NC1=O
inactive: RPMI-8226 leukemia 111% | OVCAR-8 ovarian 93.6% | OVCAR-5 ovarian 85.6% | OVCAR-4 ovarian 101% | SK-OV-3 ovarian 100% | IGROV1 ovarian 94.8% | OVCAR-3 ovarian 108% | HS 578T breast 104% | NCI/ADR-RES ovarian 101%

NC(N)=N/N=C(/c1ccccc1)c1ccc(F)cc1
inactive: OVCAR-4 ovarian 27.9% | SK-OV-3 ovarian 17.6%
active: SR leukemia -19.4% | OVCAR-8 ovarian -65.7% | OVCAR-3 ovarian -48.8% | HS 578T breast -13.4% | NCI/ADR-RES ovarian -37.3%

C=C(C)[C@@H]1CC[C@]2(C(=O)OC)CC[C@]3(C)[C@H](CC[C@@H]4[C@@]5(C)C/C(=C/c6ccc(OC)cc6)C(=O)C(C)(C)[C@@H]5CC[C@]43C)[C@@H]12
inactive: RPMI-8226 leukemia 54.8% | OVCAR-8 ovarian 102% | OVCAR-5 ovarian 93.4% | OVCAR-4 ovarian 85.8% | SK-OV-3 ovarian 102% | IGROV1 ovarian 100% | OVCAR-3 ovarian 86.7% | HS 578T breast 94.9% | NCI/ADR-RES ovarian 93.2%

COc1ccc(C(=S)N2CCN(c3cccc(Cl)c3)CC2)cc1
inactive: SR leukemia 90.6% | OVCAR-8 ovarian 100% | OVCAR-5 ovarian 98.5% | OVCAR-4 ovarian 99.1% | SK-OV-3 ovarian 107% | IGROV1 ovarian 104% | OVCAR-3 ovarian 112% | HS 578T breast 118% | NCI/ADR-RES ovarian 104%

CN(C)S(=O)(=O)c1ccc(S(=O)(=O)Nc2cccc(Cl)c2N2CCCCC2)cc1
inactive: RPMI-8226 leukemia 48% | OVCAR-8 ovarian 92% | OVCAR-5 ovarian 89.4% | OVCAR-4 ovarian 68.2% | SK-OV-3 ovarian 98.3% | IGROV1 ovarian 82.5% | OVCAR-3 ovarian 90.6% | HS 578T breast 91.8% | NCI/ADR-RES ovarian 76.6%

C=C(C)[C@@H]1CC[C@]2(C(N)=O)CC[C@]3(C)[C@H](CC[C@@H]4[C@@]5(C)C/C(=C/c6ccco6)C(=O)C(C)(C)[C@@H]5CC[C@]43C)[C@@H]12
inactive: RPMI-8226 leukemia 84.6% | OVCAR-8 ovarian 93.8% | OVCAR-5 ovarian 101% | OVCAR-4 ovarian 95.8% | SK-OV-3 ovarian 102% | IGROV1 ovarian 101% | OVCAR-3 ovarian 105% | HS 578T breast 95.3% | NCI/ADR-RES ovarian 96.6%

O=C1NC(=S)N[C@H]1CC(=O)n1cnc2ccccc21
inactive: RPMI-8226 leukemia 115% | OVCAR-8 ovarian 104% | OVCAR-5 ovarian 100% | OVCAR-4 ovarian 107% | SK-OV-3 ovarian 111% | IGROV1 ovarian 96.5% | OVCAR-3 ovarian 110% | HS 578T breast 99.1% | NCI/ADR-RES ovarian 96.5%

NC(CSC(c1ccccc1)(c1ccccc1)c1ccc(Cl)cc1)C(=O)O (configuration not stated)
inactive: OVCAR-5 ovarian 12.2% | OVCAR-4 ovarian 63.2% | SK-OV-3 ovarian 17.2%
active: SR leukemia -24.5% | OVCAR-8 ovarian -15.9% | OVCAR-3 ovarian -41.4% | HS 578T breast -36.2% | NCI/ADR-RES ovarian -20.5%

Cc1nc2c3c(-c4ccccc4)c(-c4ccccc4)oc3ncn2n1
inactive: RPMI-8226 leukemia 92.7% | OVCAR-8 ovarian 97.3% | OVCAR-5 ovarian 95.4% | OVCAR-4 ovarian 83% | SK-OV-3 ovarian 93% | IGROV1 ovarian 94.7% | OVCAR-3 ovarian 111% | HS 578T breast 95.8% | NCI/ADR-RES ovarian 94.1%

CCCCCCCCCCCCC[N+](C)(C)Cc1ccccc1
inactive: OVCAR-5 ovarian 24.9% | NCI/ADR-RES ovarian 90.2%
active: RPMI-8226 leukemia -50.9% | OVCAR-8 ovarian -30.5% | OVCAR-4 ovarian 8.67% | SK-OV-3 ovarian 4.31% | IGROV1 ovarian -49.9% | OVCAR-3 ovarian -61.1% | HS 578T breast -31.4%
